# Results published in PubChem BioAssay AID686978 (National Center for Advancing Translational Sciences (NCATS), 2013).
# Hit rate of the full screen: of about 420,000 compounds, about 64,000 (15%) were called active. Inconclusive results (about 27%) are left out. The call rests on the fitted dose curve; in most records, active means well fitted inhibition curve with a large enough effect; inconclusive means small, poorly fitted or top-dose-only effect; inactive means flat fitted curve, though single readings scatter. These entries were drawn from the full list.
# Assay: qHTS for Inhibitors of human tyrosyl-DNA phosphodiesterase 1 (TDP1): qHTS in cells in absence of CPT; further: nearly all actives have a fitted effect of over 55% in size
# Conditions: DT40 Tdp1-/- hTDP1 cells, no CPT, ATP luminescence, 48 h; activity change, negative = growth inhibition: at 46.2 µM (top of the series)
# Procedure, shortened: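 Stably hTDP1-transfected Tdp1-null chicken DT40 cells were treated with library compounds minus camptothecin and grown for at least 48 hr at 37 °C, after which cellular ATP was quantified by luminescence.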
# On the % scale 0 is the no-effect control and ±100 the full control effect; potency means the concentration at half of the fitted maximal effect.
Structure (SMILES),"activity change, negative = growth inhibition",Potency
Cc1n[nH]c(=O)c2c(NC(=O)CSc3cc(Cl)ccc3Cl)oc(C)c12,7.52% (inactive),
O=C(NCCCN1CCCCCC1)C1CC(=O)N(C2CCCC2)C1 (configuration not stated),-3.95% (inactive),
CCn1cc(C(=O)N[C@@H](C)C(=O)NCCO)c(=O)c2cc3c(cc21)OCO3,34.9% (inactive),
CC1=Nn2c(nnc2-c2ccccc2)SC1,-23.9% (inactive),
CN(Cc1ccccc1)c1ncnc2onc(-c3ccc(F)cc3)c12,,18.4 µM (active)
O=C(OCC(=O)N1CCCCC1)c1ccc(OC(F)(F)F)cc1,-11.7% (inactive),
COc1ccc(C(=O)COC(=O)c2nn(C)c(=O)c3ccccc23)c(OC)c1,5.24% (inactive),
O=c1oc2ccccc2c(=O)c2ccccc12,-0.558% (inactive),
O=C1c2ccccc2C(c2nc3ccccc3[nH]2)N1c1ccccc1 (configuration not stated),8.04% (inactive),
COC(=O)C1=C(C)OC(N)=C(C#N)C1c1cc(OC)ccc1OC (configuration not stated),-29.9% (inactive),
COc1ccccc1N1CCN(CCCNC(=O)c2cnn(-c3ccccc3Cl)c2C2CCN(C(=O)OC(C)(C)C)CC2)CC1,,5.8 µM (active)
CN(C(=O)CN(CCO)CC(=O)N(C)C(C)(C)Cc1ccccc1)C(C)(C)Cc1ccccc1,-1.77% (inactive),
O=C(Nc1cccc(F)c1)c1cc(-c2ccco2)nc2ccccc12,-5.25% (inactive),
COc1ccccc1NC(=O)C1CCN(C(=O)c2ccc(C(C)(C)C)cc2)CC1,,16.4 µM (active)
COc1ccc(-c2nc3c4ccccc4n(CC(=O)Nc4ccc(C(C)=O)cc4)c(=O)n3n2)cc1,-1.26% (inactive),
CC1C(=O)NC(=O)C1c1ccccc1 (configuration not stated),22.4% (inactive),
Cc1cccc(NC(=O)C(C)SCc2ccccc2)c1 (configuration not stated),-1.64% (inactive),
CN(C)c1ccc(C(CNS(=O)(=O)c2cc(F)ccc2F)N2CCOCC2)cc1 (configuration not stated),5.48% (inactive),
Cc1ccc(-n2ccc(=O)c(C(=O)O)n2)cc1,-6.98% (inactive),
O=C(COc1ccccc1)N1CCc2ccccc2C1,-23% (inactive),
COc1ccc(CCNCC(O)Cn2ccc3ccccc32)cc1OC (configuration not stated),-22% (inactive),
CCN1CCc2nc(NC(=O)c3cc(F)c(F)cc3Cl)sc2C1,-22.7% (inactive),
CC1C(=O)Nc2ccccc2N1C(=O)c1c(F)cccc1F (configuration not stated),-18.1% (inactive),
Cc1ccc(NC(=O)c2cc(S(=O)(=O)NCCC3=CCCCC3)ccc2F)cc1C,,25.9 µM (active)
CN(C)C(=O)c1ccc(NC(=O)c2ccccc2-c2ccccc2)cc1,5.43% (inactive),

Structure (SMILES),"activity change, negative = growth inhibition",Potency
CCCCSCCCNC(=O)C1CCC(CNS(=O)(=O)c2ccc(NC(C)=O)cc2)CC1 (configuration not stated),3.72% (inactive),
OC[C@@H]1CN(Cc2cccs2)C[C@H](n2cnc3c(Nc4ccccc4)ncnc32)O1,-25.5% (inactive),
O=C(NC(c1ccccc1)c1ccccc1)N1CCN(CCO)CC1,-19% (inactive),
CCS(=O)(=O)N1CCC(N2CCN(c3ccccc3)CC2)CC1,-2.72% (inactive),
COc1ccc(C(=O)Nc2ccc(S(=O)(=O)Nc3onc(C)c3C)cc2)cc1OC,-5.48% (inactive),
Cc1c(Nc2nc3ccccc3nc2NS(=O)(=O)c2cccs2)c(=O)n(-c2ccccc2)n1C,-8.76% (inactive),
CCc1nnc(NC(=O)CSc2nnc(COc3ccc(C#N)cc3)n2-c2ccccc2)s1,-9.91% (inactive),
CC(C)C(c1nnnn1CCc1ccccc1)N1CCN(C(=O)c2ccco2)CC1 (configuration not stated),-16% (inactive),
O=C(CCCCCN1C(=O)c2cccc3cccc(c23)C1=O)NCc1ccco1,-20.4% (inactive),
Cc1noc(C)c1C(=O)N1CCC1(C)C(=O)NS(=O)(=O)c1ccc(C#N)cc1 (configuration not stated),10.2% (inactive),
COc1ccc(-c2ccc3c(c2)C2CC3CCN2CCC#N)cc1 (configuration not stated),,23.1 µM (active)
CC(C)Oc1ccc(C(=O)NCC(=O)Nc2ccc3c(c2)CCC3)cc1,-11.2% (inactive),
O=C(Nc1ccc(-c2ccc3nncn3n2)cc1)C1CCCCC1,,16.4 µM (active)
CC(=O)NCC(=O)N(Cc1ccco1)C1(C(=O)NC2CCCC2)CCCCC1,-4.34% (inactive),
OC[C@@H]1CN(Cc2ccc(Cl)cc2)C[C@H](n2cnc3c(NCc4ccncc4)ncnc32)O1,-16.7% (inactive),
CCCn1c2ccccc2c2cnn(CC(=O)NCCCN3CCCCC3CC)c(=O)c21 (configuration not stated),-69.4% (inactive),
Cc1cc(C(=O)N/N=C/c2ccccc2[N+](=O)[O-])c(C)o1,-20.6% (inactive),
CCOCCCN(C)C1CCN(C(=O)c2oc3ccccc3c2NC(=O)COc2cccc(C)c2)CC1,4.68% (inactive),
O=C(CSc1nc2ccccc2nc1Cc1ccccc1)N1CCCCC1,,18.4 µM (active)
Cc1ccc2c(c1)C(O)(CC(=O)c1cccc(-n3cccc3)c1)C(=O)N2 (configuration not stated),10.3% (inactive),
Cc1cc(C)n2nc(C(=O)NC(C)(C)C)nc2n1,-2.42% (inactive),
COc1cc(/C=C/C(=O)OCC(=O)NC(=O)NCc2ccccc2)ccc1OCC#N,-13.8% (inactive),
C/C(O)=C\c1nc(=O)c2c(C)cc(C)nc2n1-c1ccccc1,-18.1% (inactive),
CC(C)N(C)C(=O)CCc1nnc(CCc2c[nH]c3ccccc23)o1,-6.57% (inactive),
Cc1cccc2c1-c1sc(C(=O)NCCCN3CCc4ccccc4C3)cc1CO2,,20.6 µM (active)

Structure (SMILES),"activity change, negative = growth inhibition",Potency
CNC(=S)NNC(=O)c1cccn(Cc2ccccc2)c1=O,18.9% (inactive),
COc1ccccc1C(=O)NCCC(=O)N(C)Cc1cccnc1,10% (inactive),
COc1cccc(NC(=O)CN(C)CC(=O)Nc2ccc3c(c2)CCC3)c1,-4% (inactive),
COc1ccc(C(=O)CSc2n[nH]c(N)n2)cc1,-16% (inactive),
O=C(NCCc1ccccc1)C1CC1,19.3% (inactive),
CCOC(=O)/C=C/C(=O)OCC(=O)NC(c1ccccc1)c1ccccc1,,8.2 µM (active)
CC/C(Cc1ccccc1)=N/NC(=O)CCn1nnc2ccccc21,0.293% (inactive),
COc1ccc(C2=NN(C(=O)c3ccccc3C(=O)O)C(c3ccccc3O)C2)cc1 (configuration not stated),-19.5% (inactive),
CN(c1ccccc1)S(=O)(=O)c1ccc2[nH]c(=O)[nH]c2c1,0.432% (inactive),
COCCn1c(=O)c(-c2cc(F)cc(F)c2)nc2cnc(N3CCNCC3)nc21,,23.1 µM (active)
CCC1Sc2ccc(S(=O)(=O)CCC(=O)NCc3cccs3)cc2NC1=O (configuration not stated),,14.6 µM (active)
O=C(c1ccccc1)N1CCN(c2cc(-c3ccccc3)nc3cc(-c4cccc(Cl)c4)nn23)CC1,,14.6 µM (active)
COc1ccc(C(=O)C2CCCN(S(=O)(=O)c3cccc(C)c3)C2)c(C)c1 (configuration not stated),,18.4 µM (active)
CC1(C(=O)Nc2cccc3c2CCCC3)CCN1C(=O)CCc1ccc(Cl)cc1Cl (configuration not stated),,23.1 µM (active)
CCC(CC)C(=O)Nc1cccc(C(=O)N2CCCC2)c1,-15.9% (inactive),
Cc1ccc(CSc2nc(-c3ccccc3)c(C#N)c(=O)[nH]2)cc1,6.61% (inactive),
CCOC(=O)C1(CCOC)CCN(Cc2ccc(C(=O)OC)cc2)CC1,-24.2% (inactive),
O=C(N/N=C/c1cccc(OC(=O)c2ccc([N+](=O)[O-])cc2)c1)c1cccnc1,1.64% (inactive),
Cc1cc(C)nc(SCc2cn3c(C)cc(C)nc3n2)n1,-8.17% (inactive),
O=C(NCCN1CCCC(O)C1)c1cc(COc2c(F)cccc2F)on1 (configuration not stated),26.9% (inactive),
O=C(NCc1csc(-c2cccs2)n1)C1CC1,-6.41% (inactive),
Cc1n[nH]c(C)c1S(=O)(=O)N1CCCC(C(=O)Nc2ccc(Br)cc2)C1 (configuration not stated),,16.4 µM (active)
COCCCNC(=O)CNC(=O)c1nn(-c2ccc(OC)cc2)c(=O)c2ccccc12,2.56% (inactive),
C=CCOC(=O)C1=C(C)NC(C)=C(C(=O)OCC=C)C1c1cccs1,,18.4 µM (active)
CN1CCN(C(CNS(=O)(=O)c2cccs2)c2cccnc2)CC1 (configuration not stated),7.04% (inactive),

Structure (SMILES),"activity change, negative = growth inhibition",Potency
O=C(c1ccc(Br)o1)N1CCN(CCOc2ccccc2)CC1,-31% (inactive),
COc1ncc2nc(-c3ccc(Cl)cc3)c(=O)n(-c3ccccc3)c2n1,-8.91% (inactive),
O=C(C1=C(O)C(=O)N(c2ncccn2)C1c1cccs1)c1ccco1 (configuration not stated),-0.816% (inactive),
COc1cc(/C=C2\SC(=S)N(Nc3ncc(C(F)(F)F)cc3Cl)C2=O)cc(OC)c1OC,-14.7% (inactive),
O=C(NCCN1CCOCC1)C1CCN(S(=O)(=O)c2ccccc2)CC1,-3.81% (inactive),
O=C(Cc1nn[nH]n1)NCCC1=CCCCC1,-18.9% (inactive),
CCOC(=O)C1(CCOC)CCN(Cc2cc3ccccc3s2)CC1,,16.4 µM (active)
CSc1c(SCc2ccccc2)cnn(Cc2ccccc2)c1=O,-12.4% (inactive),
CCn1c(CSc2ncccn2)nnc1SCC(=O)N1c2ccccc2CC1C (configuration not stated),-7.77% (inactive),
Cc1cc(NC(=O)CSCC(=O)NC(C)c2ccccc2)no1 (configuration not stated),4.75% (inactive),
CC(Oc1ccc2c(-c3ccccc3)cc(=O)oc2c1)C(=O)NC(Cc1c[nH]c2ccccc12)C(=O)O (configuration not stated),11.4% (inactive),
CCc1ccccc1N1CC(c2nc3ccccc3n2CCCCOc2ccccc2)CC1=O (configuration not stated),-19.2% (inactive),
O=C(O)c1ccc(NC(=O)c2cccs2)cc1,-12.3% (inactive),
CCOC(=O)c1c(N)n(-c2cccc(C)c2C)c2nc3ccccc3nc12,4.77% (inactive),
COCC(C)NC(=O)c1ccc(Cl)c(Cl)c1 (configuration not stated),-15.4% (inactive),
CCCC[C@@H]1CN=C(N)N1CCc1cccc(F)c1,,5.8 µM (active)
O=C(O)c1ccc(Cn2c(=S)[nH]c3cc(Cl)ccc3c2=O)cc1,-6.36% (inactive),
Fc1ccc(-c2ccc(NCCN3CCOCC3)nn2)cc1,0.015% (inactive),
CC(C)N(C(=O)Cn1cc(S(=O)(=O)CC(=O)N2CCOCC2)c2ccccc21)C(C)C,15.3% (inactive),
COc1ccc(N(CC(=O)Nc2cccc3ccccc23)S(C)(=O)=O)c(OC)c1,-24.1% (inactive),
C/C(=N/NC(=O)c1ccn(C)n1)c1ccncc1,14.9% (inactive),
O=C(NCCc1ccccc1)c1ccc2c(c1)N(Cc1ccc(F)cc1)C(=O)c1ccccc1S2(=O)=O,,13 µM (active)
